Results filed as inconclusive are left out. The source made the active and inactive calls.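 The calls were made as follows, unless noted: active = binding below the plate cutoff, the plate median minus 3 SD, with a reading above zero; inconclusive = below the plate cutoff but reading exactly zero; inactive = the rest.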
Key:
[1] = yeast TOR pathway RPL19A-GFP modulators, primary screen, cell-based, S. cerevisiae, multiplex flow cytometry (AID 1862; in the data active = percent of DMSO control GFP below about 86%;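 also: lower values mimic rapamycin by blocking the RPL19A rise seen in DMSO cells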); details: S. cerevisiae RPL19A-GFP strain, flow cytometry fluorescence, 3 h; at 10 µM; stronger effect = lower value
[2] = modulators of MEP2-GFP levels in yeast, primary screen, S. cerevisiae, multiplex flow cytometry (AID 1867;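 active = GFP response, as percent of the DMSO control, above the screen-wide mean plus 3 SD, about 139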;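 also: median GFP channel fluorescence of barcode-gated MEP2-GFP cells measured by flow cytometry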); details: S. cerevisiae MEP2-GFP strain, 3 h, at 10 µM, stronger effect = higher value, 100% means same as DMSO wells
[3] = modulators of CIT2-GFP expression in yeast, primary screen, S. cerevisiae, GFP fusion, multiplex flow cytometry (AID 1870;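 active = percent response above a set limit, the screen-wide mean plus 3 SD, cut at about 130% in these data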;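 also: barcoded CIT2-GFP strain pooled with four other GFP strains with rapamycin as positive control; median GFP fluorescence per well over plate mean of DMSO wells so 100% = DMSO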); details: 3 h, at 10 µM, stronger effect = higher value
[4] = modulators of LAP4-GFP expression in yeast, primary screen, S. cerevisiae, multiplex flow cytometry (AID 1873;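 active = GFP signal, as percent of the solvent control, above the screen mean plus 3 SD, about 149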); details: 3 h, at 10 µM, stronger effect = higher value
[5] = modulators of AGP1-GFP expression in yeast TOR pathway, primary screen, cell-based, multiplex flow cytometry, S. cerevisiae (AID 1887;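 active = GFP signal above the screen-wide mean plus 3 SD, that is over about 124.5% of the solvent control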;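 also: AGP1-GFP fusion strain of S. cerevisiae within a five-strain barcoded multiplex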); details: 3 h, at 10 µM, stronger effect = higher value
[6] = inhibitors of CD8+ T cell-vesicle binding, pilot screen, LFA-1/ICAM-1 modulator project, MLPCN validation set, flow cytometry (AID 2523;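 active = response below a set limit, under 55% cells CD8-positive and vesicle-bound, and CD8 cells' 90th-percentile brightness under 279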;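 as to vesicle binding response: mean PE anti-B7-1 fluorescence of CD8+ cells relative to row control; 100% = QL9-loaded vesicles with DMSO vehicle in the same plate row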); details: 2C mouse CD8+ T cells, at 7 µM, stronger effect = lower value; double positive events: measured here: CD8+/vesicle+ event percentage
[7] = biological target: Integrin beta-1 (Homo sapiens) + Integrin alpha-4 (Homo sapiens) (UniProt P13612+P05556); assay: inhibition of HUTS-21 binding to VLA-4, pilot screen, VLA-4 allosteric modulator project, U937 cells, HUTS-21 mAb, flow cytometry, validation set (AID 2674;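 active = inhibition above 50%, about 3 SD of the validation set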;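 also: antibody binding induced by the VLA-4 ligand LDV present at three times its Kd; 0% = LDV ligand with antibody and no compound and 100% = antibody without LDV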); details: HUTS-21 LIBS mAb binding, at 6.7 µM, stronger effect = higher value, binding induced by LDV ligand
Sequence of Integrin beta-1 (Homo sapiens) + Integrin alpha-4 (Homo sapiens) (P05556 whole entry, looked up): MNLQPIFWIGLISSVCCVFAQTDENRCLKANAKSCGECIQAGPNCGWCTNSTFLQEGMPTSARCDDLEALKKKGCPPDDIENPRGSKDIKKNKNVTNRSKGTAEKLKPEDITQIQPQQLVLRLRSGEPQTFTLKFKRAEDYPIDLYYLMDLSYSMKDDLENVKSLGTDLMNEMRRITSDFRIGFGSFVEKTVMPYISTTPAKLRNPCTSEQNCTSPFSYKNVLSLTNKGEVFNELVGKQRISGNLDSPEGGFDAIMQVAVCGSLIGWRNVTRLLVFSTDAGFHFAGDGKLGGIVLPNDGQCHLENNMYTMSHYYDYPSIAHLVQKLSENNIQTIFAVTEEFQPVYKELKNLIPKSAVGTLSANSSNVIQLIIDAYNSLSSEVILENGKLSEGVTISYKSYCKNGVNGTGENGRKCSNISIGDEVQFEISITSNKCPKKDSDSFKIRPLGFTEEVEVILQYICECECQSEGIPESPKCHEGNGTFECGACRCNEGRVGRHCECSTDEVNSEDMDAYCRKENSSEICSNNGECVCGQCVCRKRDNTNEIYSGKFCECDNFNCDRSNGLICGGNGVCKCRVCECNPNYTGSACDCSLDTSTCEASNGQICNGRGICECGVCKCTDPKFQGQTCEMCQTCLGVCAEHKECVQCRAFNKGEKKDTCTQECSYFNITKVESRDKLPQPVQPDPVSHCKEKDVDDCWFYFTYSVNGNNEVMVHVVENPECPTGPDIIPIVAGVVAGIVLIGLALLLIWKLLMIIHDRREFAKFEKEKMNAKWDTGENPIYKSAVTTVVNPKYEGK
Sequence of Integrin beta-1 (Homo sapiens) + Integrin alpha-4 (Homo sapiens) (P13612 whole entry, looked up): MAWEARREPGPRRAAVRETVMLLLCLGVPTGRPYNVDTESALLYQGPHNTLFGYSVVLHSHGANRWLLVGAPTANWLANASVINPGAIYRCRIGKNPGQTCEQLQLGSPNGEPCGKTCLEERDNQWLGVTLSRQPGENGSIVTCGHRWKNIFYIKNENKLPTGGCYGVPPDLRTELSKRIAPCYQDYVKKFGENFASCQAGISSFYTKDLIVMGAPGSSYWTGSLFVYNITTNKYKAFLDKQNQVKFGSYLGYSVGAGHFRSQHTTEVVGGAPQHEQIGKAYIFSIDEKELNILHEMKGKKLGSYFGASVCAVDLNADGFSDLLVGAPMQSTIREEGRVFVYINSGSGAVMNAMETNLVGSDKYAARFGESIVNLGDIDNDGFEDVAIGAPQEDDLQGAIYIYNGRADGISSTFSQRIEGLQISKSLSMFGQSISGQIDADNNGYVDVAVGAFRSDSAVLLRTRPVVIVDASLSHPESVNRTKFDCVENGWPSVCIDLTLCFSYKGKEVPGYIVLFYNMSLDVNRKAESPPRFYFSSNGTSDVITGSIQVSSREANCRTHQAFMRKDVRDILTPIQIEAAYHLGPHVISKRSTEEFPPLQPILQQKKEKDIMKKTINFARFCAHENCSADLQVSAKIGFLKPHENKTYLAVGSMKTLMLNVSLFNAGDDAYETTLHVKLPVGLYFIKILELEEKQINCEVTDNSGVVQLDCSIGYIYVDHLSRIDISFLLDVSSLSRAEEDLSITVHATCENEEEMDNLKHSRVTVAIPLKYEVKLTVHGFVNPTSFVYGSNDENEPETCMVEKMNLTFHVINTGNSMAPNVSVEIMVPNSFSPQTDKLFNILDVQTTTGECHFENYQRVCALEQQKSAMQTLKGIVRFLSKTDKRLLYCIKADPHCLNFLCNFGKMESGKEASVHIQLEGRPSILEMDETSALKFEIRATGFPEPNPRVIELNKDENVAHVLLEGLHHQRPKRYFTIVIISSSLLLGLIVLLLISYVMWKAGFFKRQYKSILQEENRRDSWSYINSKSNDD

[8] = superoxide lowering in aged yeast cells, pilot screen, validation compound set (AID 2706;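 active = superoxide response below 65% of plate, a cut near 3 SD across the whole screen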;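 also: yeast exposed to compound for one week at 30 degrees C before staining; 100% = mean of all compound wells on the same plate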); details: S. cerevisiae aging, superoxide DHE fluorescence; at 10 µM; stronger effect = lower value
[9] = biological target: Beta-adrenergic receptor kinase 1 (Homo sapiens) (UniProt P25098); assay: GRK2 binders displacing RNA aptamer, biochemical, validation, human GRK2, bead flow cytometry (AID 488806;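 active = aptamer binding inhibition above 30%, about 3 SD of noise from non-fluorescent compounds; inactive = inhibition at or below 30%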); details: bead-bound GRK2, FAM-aptamer displacement, at 10 µM, stronger effect = higher value
Sequence of Beta-adrenergic receptor kinase 1 (Homo sapiens) (P25098 whole entry, looked up): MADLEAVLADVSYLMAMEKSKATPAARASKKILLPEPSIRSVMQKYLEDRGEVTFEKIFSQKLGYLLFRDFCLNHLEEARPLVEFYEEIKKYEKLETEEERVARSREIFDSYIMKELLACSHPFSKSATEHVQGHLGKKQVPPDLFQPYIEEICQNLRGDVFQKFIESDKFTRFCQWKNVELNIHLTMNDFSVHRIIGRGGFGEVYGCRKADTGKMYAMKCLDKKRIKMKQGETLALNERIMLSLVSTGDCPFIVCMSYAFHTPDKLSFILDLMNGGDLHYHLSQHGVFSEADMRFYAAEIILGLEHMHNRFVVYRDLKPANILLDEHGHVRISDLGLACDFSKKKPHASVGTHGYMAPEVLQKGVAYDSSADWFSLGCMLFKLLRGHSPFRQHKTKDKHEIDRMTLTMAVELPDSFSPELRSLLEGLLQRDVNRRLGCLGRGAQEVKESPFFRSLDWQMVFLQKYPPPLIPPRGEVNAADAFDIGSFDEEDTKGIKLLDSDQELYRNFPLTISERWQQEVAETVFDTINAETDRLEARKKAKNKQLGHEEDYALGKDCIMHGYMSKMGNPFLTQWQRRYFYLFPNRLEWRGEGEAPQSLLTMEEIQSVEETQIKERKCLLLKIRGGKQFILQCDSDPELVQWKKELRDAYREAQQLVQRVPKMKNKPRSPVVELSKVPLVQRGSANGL

[10] = biological target: Beta-2 adrenergic receptor (Homo sapiens) (UniProt P07550); assay: beta2AR agonists driving receptor internalization, pilot screen, cell-based, FAP fluorogen, flow cytometry, validation set (AID 504459;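 active = percent response above 42, roughly 3 SD of non-fluorescent test compounds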;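 also: agonist-driven loss of surface beta2AR via internalization measured by FAP dye flow cytometry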); details: Am2.2-beta2AR cells, FAP surface receptor flow cytometry; at 10 µM; stronger effect = higher value
Sequence of Beta-2 adrenergic receptor (Homo sapiens) (P07550 whole entry, looked up): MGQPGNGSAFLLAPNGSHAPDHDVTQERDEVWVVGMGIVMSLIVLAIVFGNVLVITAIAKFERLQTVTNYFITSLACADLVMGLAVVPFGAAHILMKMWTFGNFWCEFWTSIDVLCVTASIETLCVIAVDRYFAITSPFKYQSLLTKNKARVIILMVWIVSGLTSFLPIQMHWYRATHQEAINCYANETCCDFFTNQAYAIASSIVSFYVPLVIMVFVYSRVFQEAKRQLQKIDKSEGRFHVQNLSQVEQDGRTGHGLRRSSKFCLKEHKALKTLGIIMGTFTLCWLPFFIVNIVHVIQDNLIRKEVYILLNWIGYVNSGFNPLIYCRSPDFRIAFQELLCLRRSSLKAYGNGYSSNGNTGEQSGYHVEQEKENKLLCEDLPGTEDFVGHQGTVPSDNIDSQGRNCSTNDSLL

[11] = biological target: AP-2 complex subunit beta (Homo sapiens) (UniProt P63010); assay: inhibitors of arrestin peptide binding to AP2, pilot screen, biochemical, validation set, GST-AP2 beads, flow cytometry (AID 504541;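 active = inhibition above 54%, about 3 SD of non-fluorescent compounds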;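 also: AP2 carries R879A mutation and is captured from E. coli lysate; bead-bound FITC arrestin peptide fluorescence measuring arrestin peptide binding to AP2; 0% = DMSO wells and 100% = excess unlabeled arrestin peptide control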); details: FITC arrestin peptide, at 10 µM, stronger effect = higher value, AP2 beta2 appendage fragment, R879A mutant
Sequence of AP-2 complex subunit beta (Homo sapiens) (P63010 whole entry, looked up, the tested form may be a part, one chain of several): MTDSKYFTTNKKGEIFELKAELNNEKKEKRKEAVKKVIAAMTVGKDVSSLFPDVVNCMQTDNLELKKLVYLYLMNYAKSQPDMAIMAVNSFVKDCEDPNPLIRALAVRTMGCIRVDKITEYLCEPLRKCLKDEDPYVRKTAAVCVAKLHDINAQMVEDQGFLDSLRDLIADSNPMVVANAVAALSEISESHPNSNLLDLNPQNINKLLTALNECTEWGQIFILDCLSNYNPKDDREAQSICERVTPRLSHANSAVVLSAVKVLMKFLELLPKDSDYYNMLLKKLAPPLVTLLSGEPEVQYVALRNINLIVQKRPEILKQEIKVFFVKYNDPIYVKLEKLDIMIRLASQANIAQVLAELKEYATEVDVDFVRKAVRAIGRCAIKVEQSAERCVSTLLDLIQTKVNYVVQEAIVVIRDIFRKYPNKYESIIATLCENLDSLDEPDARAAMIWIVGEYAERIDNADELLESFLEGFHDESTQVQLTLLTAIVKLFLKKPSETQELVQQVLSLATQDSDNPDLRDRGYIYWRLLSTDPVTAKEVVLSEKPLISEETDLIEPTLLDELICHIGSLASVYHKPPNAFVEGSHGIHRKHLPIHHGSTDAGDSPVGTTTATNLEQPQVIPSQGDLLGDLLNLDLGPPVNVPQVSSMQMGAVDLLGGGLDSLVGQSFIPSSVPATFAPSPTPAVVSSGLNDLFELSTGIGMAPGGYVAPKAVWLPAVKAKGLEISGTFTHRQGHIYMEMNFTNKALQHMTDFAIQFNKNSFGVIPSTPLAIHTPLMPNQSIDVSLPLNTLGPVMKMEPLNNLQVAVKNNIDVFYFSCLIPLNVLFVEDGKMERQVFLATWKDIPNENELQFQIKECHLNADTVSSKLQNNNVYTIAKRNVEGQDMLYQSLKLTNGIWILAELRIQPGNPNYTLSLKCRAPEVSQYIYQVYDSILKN

[12] = yeast V-ATPase proton transport modulators, S. cerevisiae, pHLuorin, HTS validation (AID 504600; in the data active = response above about 15%;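 also: plate controls were DMSO for no effect and reference compound for full effect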); details: S. cerevisiae pHLuorin cytosolic pH, at 10 µM, stronger effect = higher value
[13] = test system: anti-desmoglein-3 scFv antibody binding to human DSG3; assay: inhibitors of anti-DSG3 scFv binding to DSG3, pilot screen, biochemical, validation compound set, bead-based, flow cytometry (AID 588368); details: Protein G beads, DSG3-Fc, scFv-GFP binding, at 10 µM, stronger effect = lower value;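 also: signal is the median channel fluorescence of bead-bound GFP antibody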
[14] = inhibitors of fungal efflux pumps CDR1, CDR2, MDR1, pilot screen, validation compound set, multiplex, phenotypic (AID 588506;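 active = efflux inhibition above 0.42, the validation set average plus 4 SD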;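 also: Nile Red retained in cells so higher fluorescence means more efflux inhibition; 0 = negative control wells and 1 = enniatin B 25 µM full block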); details: S. cerevisiae pump-expressing triplex, Nile Red efflux flow cytometry; at 10 µM; stronger effect = higher value; the pumps come from Candida albicans
[15] = biological target: ATP-binding cassette sub-family B member 6 (Homo sapiens) (UniProt Q9NP58); assay: ABCB6 transporter inhibitors, pilot screen, K562-ABCB6 cells, flow cytometry, validation set (AID 588550;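 active = inhibition above the screen-wide mean plus 3 SD, about 51%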;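 also: 0% = DMSO wells and 100% = benzethonium chloride 70 µM positive control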); details: K562-ABCB6 porphyrin accumulation, 1 h, at 10 µM, stronger effect = higher value
Sequence of ATP-binding cassette sub-family B member 6 (Homo sapiens) (Q9NP58 whole entry, looked up): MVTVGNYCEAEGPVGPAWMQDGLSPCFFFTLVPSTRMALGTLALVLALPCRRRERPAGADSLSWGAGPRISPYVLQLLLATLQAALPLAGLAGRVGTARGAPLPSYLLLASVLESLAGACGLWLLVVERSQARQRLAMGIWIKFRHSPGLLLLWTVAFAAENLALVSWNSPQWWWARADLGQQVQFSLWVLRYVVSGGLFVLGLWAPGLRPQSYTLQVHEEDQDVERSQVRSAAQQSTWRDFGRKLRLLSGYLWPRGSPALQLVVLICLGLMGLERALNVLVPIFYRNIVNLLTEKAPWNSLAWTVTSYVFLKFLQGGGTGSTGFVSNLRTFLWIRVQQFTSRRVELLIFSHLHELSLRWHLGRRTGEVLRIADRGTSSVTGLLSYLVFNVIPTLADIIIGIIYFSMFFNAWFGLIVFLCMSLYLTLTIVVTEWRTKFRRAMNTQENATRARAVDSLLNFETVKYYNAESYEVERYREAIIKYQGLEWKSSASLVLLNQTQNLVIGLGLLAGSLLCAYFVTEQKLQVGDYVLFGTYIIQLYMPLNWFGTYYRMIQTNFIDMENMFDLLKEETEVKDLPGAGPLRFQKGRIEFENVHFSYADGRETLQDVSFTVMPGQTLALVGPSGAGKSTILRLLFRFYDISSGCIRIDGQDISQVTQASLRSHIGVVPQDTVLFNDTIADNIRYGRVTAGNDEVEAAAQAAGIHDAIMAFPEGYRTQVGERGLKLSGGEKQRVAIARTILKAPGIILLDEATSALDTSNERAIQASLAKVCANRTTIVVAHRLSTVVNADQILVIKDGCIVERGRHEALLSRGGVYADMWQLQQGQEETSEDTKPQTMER

[16] = promoters of myeloid differentiation in arrested cells, primary screen, cell-based, GFP/MAC1 double positive, flow cytometry, validation set (AID 588685;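 active = differentiation response of at least 50%, scaled between solvent and reference control, from cells with both markers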;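 also: compound exposure lasts four days before antibody staining and flow analysis; 0% = DMSO wells and 100% = 5 µM fulvestrant positive control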); details: ER-HoxA9 marrow cells, stronger effect = higher value, normalized: vehicle 0, fulvestrant 100

Structure (SMILES)	percent of DMSO control GFP [1]	GFP response vs DMSO [2]	percent response of DMSO control [3]	GFP response vs DMSO [4]	GFP response, % of DMSO [5]	double positive events [6]	vesicle binding response [6]	inhibition [7]	superoxide response (% of plate) [8]	aptamer binding inhibition [9]	response [10]	inhibition [11]	response [12]	binding (% of control) [13]	efflux inhibition (fraction of control) [14]	inhibition [15]	differentiation response [16]
CC(=O)N(CCC(Cc1ccccc1)c1ccco1)Cc1ccco1 (stereo not drawn)	88.7% (inactive)	145% (active)	104% (inactive)	77.6% (inactive)	77.1% (inactive)	68.1%	172% (inactive)	-0.33% (inactive)	96.2% (inactive)	1% (inactive)	5.89% (inactive)	13.6% (inactive)	-4.34% (inactive)	97.4% (inactive)	-0.06 (inactive)	5% (inactive)	-3.28% (inactive)
CC(C)(C)NCC(O)COc1ccccc1C(=O)CCc1ccccc1 (stereo not drawn)	101% (inactive)	101% (inactive)	96.4% (inactive)	108% (inactive)	122% (inactive)	60.4%	196% (inactive)	44% (inactive)	129% (inactive)	-1% (inactive)	-37.6% (inactive)	-9.53% (inactive)	-4.49% (inactive)	104% (inactive)	0.04 (inactive)	8% (inactive)	46.2% (inactive)
COc1ccc(OC)c(C(=O)c2coc3ccc(O)cc23)c1	98.7% (inactive)	109% (inactive)	94.4% (inactive)	146% (inactive)	109% (inactive)	63.7%	192% (inactive)	-2.82% (inactive)	88.2% (inactive)	2% (inactive)	-29.6% (inactive)	-14.6% (inactive)	4.67% (inactive)	103% (inactive)	-0.04 (inactive)	0% (inactive)	0.92% (inactive)
O=C(Nc1nc2ccccc2s1)c1ccc(F)cc1	100% (inactive)	106% (inactive)	102% (inactive)	109% (inactive)	105% (inactive)	59.5%	297% (inactive)	-4.52% (inactive)	103% (inactive)	3% (inactive)	-12.7% (inactive)	-2.74% (inactive)	4.11% (inactive)	101% (inactive)	-0.13 (inactive)	9% (inactive)	-4% (inactive)
O=C(CC1SC(=O)NC1=O)Nc1ccc(Cl)cc1 (stereo not drawn)	101% (inactive)	104% (inactive)	108% (inactive)	98% (inactive)	108% (inactive)	65.3%	193% (inactive)	6.95% (inactive)	116% (inactive)	-1% (inactive)	2.95% (inactive)	1.72% (inactive)	1.59% (inactive)	100% (inactive)	-0.205 (inactive)	-3% (inactive)	-16.3% (inactive)
C=CCNC(=O)c1ccc(-c2cccc([N+](=O)[O-])c2)o1	98.8% (inactive)	101% (inactive)	91.7% (inactive)	107% (inactive)	95.1% (inactive)	52.6%	773% (inactive)	6.85% (inactive)	101% (inactive)	3% (inactive)	9.11% (inactive)	-25% (inactive)	-0.55% (inactive)	101% (inactive)	-0.34 (inactive)	4% (inactive)	6.49% (inactive)
CC(C)Cc1ccc(C(C)C(=O)O)cc1 (stereo not drawn)	105% (inactive)	104% (inactive)	95.7% (inactive)	142% (inactive)	111% (inactive)	59.8%	141% (inactive)	4.84% (inactive)	144% (inactive)	0% (inactive)	-11.9% (inactive)	-1.77% (inactive)	0.95% (inactive)	107% (inactive)	-0.17 (inactive)	5% (inactive)	-1.05% (inactive)
CCCNCC(O)COc1ccccc1C(=O)CCc1ccccc1 (stereo not drawn)	101% (inactive)	110% (inactive)	89.6% (inactive)	88.7% (inactive)	92.9% (inactive)	62.4%	894% (inactive)	21.3% (inactive)	98.6% (inactive)	3% (inactive)	-7.14% (inactive)	-4.07% (inactive)	0.31% (inactive)	100% (inactive)	0.11 (inactive)	-1% (inactive)	-0.73% (inactive)
CC(=O)N1CCn2c3c(c4cc(C)ccc42)CCCC31 (stereo not drawn)	99.7% (inactive)	102% (inactive)	98.3% (inactive)	123% (inactive)	111% (inactive)	62%	208% (inactive)	0.59% (inactive)	122% (inactive)	0% (inactive)	14.2% (inactive)	61.1% (active)	4.65% (inactive)	110% (inactive)	0.38 (inactive)	-1% (inactive)	-4% (inactive)
O=C(CCC1CCCN(C(=O)c2ccsc2)C1)NCc1ccc(F)c(F)c1 (stereo not drawn)	99% (inactive)	103% (inactive)	94.2% (inactive)	103% (inactive)	98.9% (inactive)	62.4%	183% (inactive)	-9.79% (inactive)	102% (inactive)	-2% (inactive)	-9.44% (inactive)	-6.99% (inactive)	1.61% (inactive)	104% (inactive)	0.08 (inactive)	-8% (inactive)	8.06% (inactive)
Nc1nc(Cl)nc2c1ncn2[C@H]1C[C@H](O)[C@@H](CO)O1	99.2% (inactive)	102% (inactive)	106% (inactive)	104% (inactive)	114% (inactive)	63.3%	225% (inactive)	0.59% (inactive)	86.7% (inactive)	7% (inactive)	-24.5% (inactive)	27.9% (inactive)	2.75% (inactive)	103% (inactive)	0 (inactive)	-1% (inactive)	-9.91% (inactive)
COc1cc(C2NCCc3c2[nH]c2ccccc32)ccc1OC(C)C (stereo not drawn)	105% (inactive)	103% (inactive)	106% (inactive)	90.4% (inactive)	104% (inactive)	58.1%	85.7% (inactive)	5.61% (inactive)	95.7% (inactive)	0% (inactive)	9.28% (inactive)	1.29% (inactive)	0.8% (inactive)	104% (inactive)	0.08 (inactive)	9% (inactive)	-10.4% (inactive)
Cc1cc(/C=N/O)c(C)n1-c1ccc(Br)cc1	100% (inactive)	101% (inactive)	96.5% (inactive)	93.7% (inactive)	91.1% (inactive)	65.6%	263% (inactive)	-7.79% (inactive)	115% (inactive)	2% (inactive)	11.8% (inactive)	-0.76% (inactive)	-0.17% (inactive)	105% (inactive)	-0.145 (inactive)	-1% (inactive)	-6.03% (inactive)
CN1C(C(=O)Nc2ccccn2)=C(O)c2sccc2S1(=O)=O	102% (inactive)	97.7% (inactive)	105% (inactive)	93.7% (inactive)	102% (inactive)	63.2%	168% (inactive)	-2.43% (inactive)	113% (inactive)	-6% (inactive)	4.21% (inactive)	6.73% (inactive)	4.48% (inactive)	96% (inactive)	0.035 (inactive)	9% (inactive)	4.2% (inactive)
O=C(COc1ccc(F)cc1)OCCN1CCOCC1	102% (inactive)	95.1% (inactive)	112% (inactive)	93.3% (inactive)	102% (inactive)	62.8%	246% (inactive)	-2.53% (inactive)	89.6% (inactive)	0% (inactive)	-7.72% (inactive)	-0.56% (inactive)	21.8% (active)	96.4% (inactive)	-0.1 (inactive)	-1% (inactive)	-6.6% (inactive)
O=C(NCCC(c1ccccc1)c1ccco1)c1cccs1 (stereo not drawn)	97.6% (inactive)	105% (inactive)	91% (inactive)	127% (inactive)	96.5% (inactive)	57.6%	230% (inactive)	-5.89% (inactive)	105% (inactive)	0% (inactive)	-13.3% (inactive)	-6.88% (inactive)	2.49% (inactive)	99.7% (inactive)	-0.21 (inactive)	11% (inactive)	-5.6% (inactive)
CCCCOn1c(C)c(C(C)=O)c2c3no[n+]([O-])c3ccc21	101% (inactive)	105% (inactive)	97.7% (inactive)	120% (inactive)	99.4% (inactive)	59.8%	246% (inactive)	-12.7% (inactive)	106% (inactive)	0% (inactive)	25.4% (inactive)	-10.5% (inactive)	5.1% (inactive)	94.3% (inactive)	-0.1 (inactive)	7% (inactive)	74.4% (active)
CN(C)CCCN1c2ccccc2Sc2ccccc21	98.1% (inactive)	102% (inactive)	99.6% (inactive)	107% (inactive)	120% (inactive)	61.4%	202% (inactive)	44% (inactive)	96.9% (inactive)	-3% (inactive)	0.87% (inactive)	7.22% (inactive)	-5.2% (inactive)	102% (inactive)	-0.09 (inactive)	8% (inactive)	23.6% (inactive)
CC1=NS(=O)(=O)c2cc(Cl)ccc2N1	98.8% (inactive)	105% (inactive)	93.1% (inactive)	84.1% (inactive)	97% (inactive)	63.9%	964% (inactive)	-3.57% (inactive)	104% (inactive)	3% (inactive)	-5.04% (inactive)	14.6% (inactive)	-1.96% (inactive)	101% (inactive)	-0.1 (inactive)	4% (inactive)	34.5% (inactive)

Reference: PubChem BioAssay
